Drawing on PubChem BioAssay (EPA / NIEHS), this text covers outcome and AC50 for 17 compounds.

Activity calls are given as the source filed them. Rule for the calls: active = hit-call score of the fitted dose curve at least 0.9, where 1 is the maximum; inactive = score below 0.9.

In test [1] the target is Transcription factor E2F1 (Homo sapiens) (UniProt Q01094). The test can be described thus: ATG_E2F_CIS: Attagene CIS-FACTORIAL HepG2 Assay for human E2F Transcription Factor 1 (AID 2282935). The following applies: HepG2 Attagene cis-reporter, E2F reporter RNA transcripts; actives raise or lower the signal. The essentials:
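In this cis-factorial format, endogenous factor activity drives transfected reporters in HepG2; transcripts collected at 24 h are quantified by fluorescence after RT-PCR and capillary separation.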

Test [2] is described as follows: ATG_E_Box_CIS: Attagene CIS-FACTORIAL HepG2 Assay for human Enhancer Box (E-box) (AID 2282936). The following applies: HepG2 E-box cis-reporter transcription, actives raise or lower the signal. The essentials:
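Measured 24 h post-dosing in HepG2 cells transfected with multiple cis-regulated reporter units, signal being reporter mRNA induction detected by fluorescent RT-PCR with capillary electrophoresis; gain or loss fitted against DMSO.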

A short description of test [3]: ATG_M_61_CIS: Attagene CIS-FACTORIAL HepG2 Assay for M61 Transcription Factor (Internal Marker) (AID 2282937). The following applies: HepG2 Attagene CIS-FACTORIAL M61 internal marker reporter; actives raise or lower the signal. The gist of the method:
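Multiplexed reporter mRNA assay, HepG2 human hepatoma cells, 24 h treatment. Signal: FAM-labelled, HpaI-digested RT-PCR fragments by CE. Fit: bidirectional, baseline DMSO.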

Test [4] in a line: ATG_EGR_CIS: Attagene CIS-FACTORIAL HepG2 Assay for human Early Growth Response 1 (EGR1) (AID 2282938). Conditions: HepG2 Attagene CIS-FACTORIAL EGR reporter mRNA; actives raise or lower the signal. The gist of the method: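 Multiplexed cis-reporter system in human hepatoma HepG2 cells, transiently transfected. Cells are dosed for 24 h; reporter transcripts are amplified, fluorescently tagged and sized by capillary electrophoresis, with DMSO as negative control.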

Test [5] in a line: ATG_M_19_CIS: Attagene CIS-FACTORIAL HepG2 Assay for M19 Transcription Factor (Internal Marker) (AID 2282939). Conditions: HepG2 Attagene CIS-FACTORIAL M19 internal marker reporter; actives raise or lower the signal. The gist of the method:
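Signals come from fluorescence of labelled reporter-specific PCR fragments resolved by capillary electrophoresis, following 24 h treatment of HepG2 cells transfected with cis-promoter reporter units; activity was fitted in both directions relative to DMSO.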

A short description of test [6]: ATG_ERE_CIS: Attagene CIS-FACTORIAL HepG2 Assay for Estrogen Response Element (ERE) (AID 2282940). The following applies: HepG2 ERE cis-reporter, Attagene RNA transcript; actives raise or lower the signal. The essentials:
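Fluorescence of capillary-separated, FAM-labelled reporter cDNA fragments indicates reporter mRNA levels in HepG2 cells exposed to chemicals for 24 h. Transient transfection with cis-regulated units; data fitted in both directions against DMSO.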

Test [7] can be described thus: ATG_Ets_CIS: Attagene CIS-FACTORIAL HepG2 Assay for human Erythroblast Transformation Specific (ETS) (AID 2282941). Conditions: HepG2 ETS cis-reporter transcription, actives raise or lower the signal. The gist of the method: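 Endogenous transcription factor activity read as reporter mRNA via RT-PCR and capillary electrophoresis, with gain or loss fitted bidirectionally against DMSO. Human HepG2 liver cells, transiently transfected CIS reporter constructs, 24 h exposure.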

Test [8] has as its target Hepatocyte nuclear factor 3-beta (Homo sapiens) (UniProt Q9Y261). The test can be described thus: ATG_FoxA2_CIS: Attagene CIS-FACTORIAL HepG2 Assay for human Forkhead box A2 (FOXA2) (AID 2282942). The following applies: HepG2 cis-reporter transcription factor activity, 24 h; actives raise or lower the signal. The essentials: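 Multiplexed cis-element reporter assay in transiently transfected HepG2. Twenty-four hours post-dosing, RNA was reverse-transcribed, amplified, FAM-labelled, HpaI-digested and separated by CE. Activity gain or loss relative to DMSO.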

Test [9] in a line: ATG_FoxO_CIS: Attagene CIS-FACTORIAL HepG2 Assay for human Forkhead box O (FoxO) (AID 2282943). The following applies: HepG2 Attagene cis-reporter, FoxO element, mRNA; actives raise or lower the signal. The essentials: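 Values reflect reporter mRNA induction or loss in HepG2 cells 24 h post-dosing, fitted bidirectionally with DMSO as negative control and baseline. Detection used RT-PCR and fluorescence capillary electrophoresis.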

Test [10] in a line: ATG_GATA_CIS: Attagene CIS-FACTORIAL HepG2 Assay for human GATA Binding Protein (AID 2282944). Conditions: HepG2 GATA cis-element reporter, Attagene multiplex mRNA; actives raise or lower the signal. The gist of the method:
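After transfecting HepG2 cells with multiple cis-regulated reporter units, chemicals are dosed for 24 h; isolated RNA undergoes RT-PCR and fluorescent labeling before capillary electrophoresis, with activity expressed against DMSO.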

By AC50 is commonly meant the concentration giving half of the maximal activity seen.

Sequence of Hepatocyte nuclear factor 3-beta (Homo sapiens) (Q9Y261 whole entry, looked up): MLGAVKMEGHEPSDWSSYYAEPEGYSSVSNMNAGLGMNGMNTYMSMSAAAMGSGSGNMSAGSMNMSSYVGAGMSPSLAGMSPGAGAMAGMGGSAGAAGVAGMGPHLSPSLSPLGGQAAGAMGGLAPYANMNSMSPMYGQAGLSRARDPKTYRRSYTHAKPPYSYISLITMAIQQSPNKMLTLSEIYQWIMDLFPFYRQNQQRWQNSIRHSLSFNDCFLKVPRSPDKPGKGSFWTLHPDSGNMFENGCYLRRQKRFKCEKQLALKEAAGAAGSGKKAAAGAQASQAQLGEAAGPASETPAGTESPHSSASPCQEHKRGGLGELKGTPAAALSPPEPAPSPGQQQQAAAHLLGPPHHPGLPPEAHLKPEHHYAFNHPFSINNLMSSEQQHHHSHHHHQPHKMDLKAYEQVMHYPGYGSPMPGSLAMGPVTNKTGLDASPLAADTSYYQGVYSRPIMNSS
Sequence of Transcription factor E2F1 (Homo sapiens) (Q01094 whole entry, looked up): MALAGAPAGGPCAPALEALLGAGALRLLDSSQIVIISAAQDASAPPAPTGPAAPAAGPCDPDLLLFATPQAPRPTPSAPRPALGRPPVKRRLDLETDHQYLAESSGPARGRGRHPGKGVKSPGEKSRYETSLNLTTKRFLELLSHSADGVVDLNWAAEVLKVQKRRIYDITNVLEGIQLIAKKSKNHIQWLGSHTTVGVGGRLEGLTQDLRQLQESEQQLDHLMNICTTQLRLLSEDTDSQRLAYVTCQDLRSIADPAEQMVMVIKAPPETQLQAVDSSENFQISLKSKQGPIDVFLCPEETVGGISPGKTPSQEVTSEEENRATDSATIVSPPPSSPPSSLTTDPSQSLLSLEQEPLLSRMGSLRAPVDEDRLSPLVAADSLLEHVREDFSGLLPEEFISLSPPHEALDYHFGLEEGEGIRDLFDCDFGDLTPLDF

Regarding `CCOc1nc(C(Cl)(Cl)Cl)ns1`, the call in [1], in [2], in test [3], in test [4], in test [5] and in test [6] was inactive. Further, the compound was called inactive in test [7], in test [8], in test [9] and in [10].

With `N#Cc1c[nH]cc1-c1cccc2c1OC(F)(F)O2`, the outcome in test [1], in test [2], in test [3], in test [4], in test [8] and in [9] was inactive. Moreover, the call in [10] was inactive. Moreover, the AC50 in test [6] is 5.84 µM (active); in [7], 29 µM (active).

Take `Cc1cnc(C2=NC(C)(C(C)C)C(=O)N2)c(C(=O)O)c1` (configuration not stated): the compound was called inactive in test [1], in test [2], in test [3], in test [4], in test [5] and in [6]. Also, the outcome in test [7], in test [8], in [9] and in test [10] was inactive.

For `COCc1cnc(C2=NC(C)(C(C)C)C(=O)N2)c(C(=O)O)c1` (configuration not stated), the compound was called inactive in [1], in test [2], in test [3], in [4], in test [5] and in test [6]. Besides, the call in test [7], in test [8], in [9] and in test [10] was inactive.

For the compound `COC(=O)NS(=O)(=O)c1ccc(N)cc1`, the call in test [1], in test [2], in test [3], in test [4], in [5] and in test [6] was inactive. Further, the call in test [7], in test [8], in test [9] and in test [10] was inactive.

For `CN=C=S`, the call in test [1], in test [2], in test [3], in test [4], in test [5] and in [6] was inactive. Also, the result in [7], in [8], in [9] and in [10] was inactive.

Turning to `COc1cc(OC)nc(NC(=O)NS(=O)(=O)c2ncccc2OCC(F)(F)F)n1`, the outcome in [1], in test [2], in test [3], in [4], in test [5] and in [6] was inactive. Also, the compound was classed as inactive in [7], in [8], in test [9] and in test [10].

On to `CCC(C)n1c(=O)[nH]c(C)c(Br)c1=O` (configuration not stated), for which the compound was classed as inactive in test [1], in [2], in test [3], in test [4], in test [5] and in test [6]. Moreover, the outcome in [7], in [8], in [9] and in [10] was inactive.

In the case of `CC(C)C1(C)N=C(c2ncccc2C(=O)O)NC1=O` (configuration not stated), the compound was classed as inactive in test [1], in [2], in test [3], in [4], in [5] and in [6]. Besides, the compound was classed as inactive in [7], in test [8], in [9] and in test [10].

For the compound `COP(=S)(OC)Oc1ccc([N+](=O)[O-])c(C)c1`, the result in [1], in test [2], in test [3], in [5], in test [7] and in test [8] was inactive. The result in test [9] and in test [10] was inactive. Further, the results for the AC50 in [4] and in test [6] were 28.9 µM (active) and 13.7 µM (active), respectively.

In the case of `CSC(=O)c1c(C(F)F)nc(C(F)(F)F)c(C(=O)SC)c1CC(C)C`, the compound was called inactive in test [1], in test [2], in test [3], in test [4], in test [5] and in test [7]. Moreover, the compound was classed as inactive in test [8], in [9] and in [10]. In test [6], the concentration at half-maximal activity (AC50) is 3.83 µM (active).

Take `COC(=O)NC(=S)Nc1ccccc1NC(=S)NC(=O)OC`: the call in [1], in test [2], in test [3], in test [4], in test [6] and in test [7] was inactive. Also, the compound was called inactive in [8], in [9] and in [10].

On to `CC(C)Oc1cccc(NC(=O)c2ccccc2C(F)(F)F)c1`, for which the result in test [1], in test [2], in test [3], in [4], in [5] and in [7] was inactive. Also, the outcome in [8], in test [9] and in test [10] was inactive. The concentration at half-maximal activity (AC50) in test [6] is 13.3 µM (active).

`O=C1C2CC=CCC2C(=O)N1SC(Cl)(Cl)Cl` (configuration not stated): the compound was classed as inactive in test [1], in test [2], in test [3], in [4], in test [5] and in test [6]. Moreover, the compound was classed as inactive in test [7], in [8], in [9] and in [10].

As to `COCC(=O)N(c1c(C)cccc1C)C(C)C(=O)OC` (configuration not stated), the compound was called inactive in test [1], in test [2], in [3], in test [4], in test [6] and in [7]. Further, the call in [8], in [9] and in test [10] was inactive.

Turning to `C=C(C)CN(CC)c1c([N+](=O)[O-])cc(C(F)(F)F)cc1[N+](=O)[O-]`, the compound was classed as inactive in test [1], in [2], in [3], in test [4], in test [5] and in test [7]. Also, the outcome in test [8], in test [9] and in test [10] was inactive. For the same compound, the AC50 in [6] was 31.2 µM (active).

As for `COP(=S)(OC)SCn1nnc2ccccc2c1=O`, the compound was called inactive in [1], in test [2], in [3], in test [5], in test [6] and in test [7]. Further, the call in [8], in test [9] and in test [10] was inactive. In addition, the AC50 in test [4] is 23.7 µM (active).
